In article PMC10668032, “Altered binding affinity of SIX1-Q177R correlates with enhanced WNT5A and WNT pathway effector expression in Wilms tumor” one finds binding signal data, which are given here for 88 sequences.

Over roughly 33,000 sequences, “e-score” has its median near -0.053; the highest 2% begin near 0.38. This excerpt belongs to a sample that is enriched for the highest values.

The experiment concerns the target T1, SIX1 homeodomain (reference allele) (human, UniProt Q15475 108-198).
T1 sequence: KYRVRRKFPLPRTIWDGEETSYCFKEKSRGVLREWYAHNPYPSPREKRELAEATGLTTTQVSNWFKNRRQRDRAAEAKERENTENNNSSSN
The experiment is described as follows: universal protein binding microarray; Universal all-10-mer PBM (8x60K, AMADID 030236), 300 nM GST-tagged protein, Alexa Fluor 488 anti-GST; buffer, salt, pH and temperature not stated (as in Berger); high values mean tight binding. To be noted: protein: ivt; tags: N-terminal GST; dsDNA, one strand shown. Put shortly: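 Homeodomains carrying a GST tag were produced by in vitro transcription/translation, then quantified by anti-GST western blot against a recombinant GST standard curve. Duplicate applications at 300 nM final concentration were made to universal 'all 10-mer' protein binding microarrays in 8×60K format. The Universal PBM Analysis Suite was used to express binding as 8-mer E-scores.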
Consider TACAAGTA, for which the binding signal was determined as 0.162 ± 0.0274 E-score.
As for ATATCCCA, the figure is 0.418 ± 0.0119 E-score; as for AAACGTAT, 0.262 ± 0.0965 E-score.
To ATGGTATA belongs 0.336 ± 0.0339 E-score; to TCAGATAA, 0.21 ± 0.0582 E-score; to GCGTATAC, 0.295 ± 0.011 E-score.
As for ATTATAAT, the figure is 0.151 ± 0.0936 E-score.
Turning to CATCCTGA, the binding signal came out at 0.169 ± 0.0388 E-score.
As for AAGGGTGT, the figure is 0.32 ± 0.00631 E-score.
Take ACTCGGAT: the binding signal turned out to be 0.38 ± 0.00767 E-score.
As to CGCTATCA, the binding signal was found to be 0.34 ± 0.0391 E-score.
To AGAAGTAT belongs 0.297 ± 0.117 E-score; to ACTGGGAT, 0.239 ± 0.0081 E-score; to ATGCGATC, 0.309 ± 0.0257 E-score.
As for ATAGGGCG, the figure is 0.158 ± 0.0277 E-score.
As for GTAGGCCA, the figure is 0.17 ± 0.0671 E-score; as for CGAAGATC, 0.202 ± 0.00878 E-score; as for CACTAATA, 0.215 ± 0.00278 E-score.
As for ACCCTATC, the binding signal turned out to be 0.346 ± 0.0051 E-score.
Regarding TAGGGATA, the binding signal turned out to be 0.41 ± 0.00754 E-score.
As for AGGATCCT, the figure is 0.385 ± 0.0102 E-score; as for GCTAGATA, 0.255 ± 0.0399 E-score; as for GGGATATA, 0.433 ± 0.0145 E-score.
As for AGATGATA, the figure is 0.432 ± 0.0425 E-score; as for TATATACA, 0.284 ± 0.0122 E-score; as for ATCGCAAC, 0.198 ± 0.0486 E-score.
Consider AGGAATCC, for which the binding signal was 0.197 ± 0.00841 E-score.
To CCCACTGA belongs 0.191 ± 0.0775 E-score.
As for CACACCGG, the figure is 0.224 ± 0.0376 E-score; as for TACATCCA, 0.156 ± 0.0562 E-score; as for CTCCGATC, 0.185 ± 0.0542 E-score.
As for ATCAATAA, the figure is 0.182 ± 0.0114 E-score; as for GTATTGTA, 0.272 ± 0.0188 E-score; as for AGATCAGC, 0.273 ± 0.00331 E-score.
Regarding CGATACCA, the binding signal turned out to be 0.455 ± 0.0104 E-score.
As for GCGTGATA, the figure is 0.437 ± 0.0364 E-score; as for AGATCTCA, 0.262 ± 0.0503 E-score; as for ATCGCCTC, 0.216 ± 0.0033 E-score.
As for GATCCGCC, the figure is 0.427 ± 0.0138 E-score; as for GTCTGATA, 0.294 ± 0.0149 E-score; as for AGCGATAG, 0.209 ± 0.0329 E-score.
To ATGGTGTA belongs 0.305 ± 0.00747 E-score; to ATCATCAG, 0.154 ± 0.0285 E-score.
On to CATGTGAG, for which the binding signal came to 0.152 ± 0.0831 E-score.
With ATATCGCA, the binding signal stood at 0.42 ± 0.0293 E-score.
As for TATCTGAA, the figure is 0.153 ± 0.0196 E-score.
Take TAAACCCA: the binding signal was 0.161 ± 0.0201 E-score.
As for GATCTAGA, the binding signal turned out to be 0.252 ± 0.0586 E-score.
As for GGGGTGTA, the figure is 0.387 ± 0.00837 E-score; as for GATCCTGC, 0.353 ± 0.0135 E-score.
As for ATCATATC, the figure is 0.425 ± 0.033 E-score; as for ATATCTTA, 0.345 ± 0.0615 E-score; as for AGATACTC, 0.402 ± 0.0473 E-score.
As for TATATGGA, the figure is 0.207 ± 0.0193 E-score; as for CGATCGGC, 0.1802 ± 0.00119 E-score; as for GTCTAGTA, 0.158 ± 0.0279 E-score.
As for AGTTGATC, the binding signal amounted to 0.23 ± 0.0154 E-score.
To GCCCCTCC belongs 0.158 ± 0.185 E-score.
As for AGGGTGAT, the figure is 0.366 ± 0.00952 E-score; as for ATTGACAC, 0.3147 ± 0.00157 E-score.
Consider AGTATCTG, for which the binding signal was 0.317 ± 0.0419 E-score.
For ACTATCGA, the binding signal came to 0.263 ± 0.00274 E-score.
As for CGGATCCG, the figure is 0.417 ± 0.0204 E-score.
With CTGAGATA, the binding signal was 0.248 ± 0.0841 E-score.
As for ATTTATAC, the figure is 0.22 ± 0.116 E-score.
Turning to CGAGATGA, the binding signal was 0.187 ± 0.0163 E-score.
As for GGATATAA, the figure is 0.352 ± 0.0244 E-score; as for CTGATCGC, 0.191 ± 0.0397 E-score; as for CAGGATAC, 0.365 ± 0.0177 E-score.
To ACCATATC belongs 0.418 ± 0.00875 E-score.
As for ATCTTACC, the figure is 0.296 ± 0.0402 E-score.
Regarding AATCCGAG, the binding signal was found to be 0.237 ± 0.07 E-score.
To GGCAATAC belongs 0.181 ± 0.00926 E-score.
To GAAGATAA belongs 0.154 ± 0.0705 E-score; to GGTTATCA, 0.21 ± 0.00931 E-score; to GAGTGATC, 0.336 ± 0.0148 E-score.
To GGATCCCC belongs 0.419 ± 0.0404 E-score; to ATCCGGTG, 0.405 ± 0.026 E-score.
Consider ATTATGTG, for which the binding signal is 0.171 ± 0.0412 E-score.
As for ACATCGCA, the figure is 0.152 ± 0.012 E-score; as for GAGGAATA, 0.21 ± 0.0309 E-score; as for ATCCTGGG, 0.235 ± 0.00999 E-score.
As for GGAGATCC, the figure is 0.374 ± 0.0453 E-score; as for ACTTGATA, 0.374 ± 0.0379 E-score; as for ACACCACC, 0.293 ± 0.0475 E-score.
As for TATCACCA, the figure is 0.42 ± 0.031 E-score; as for AGGCGATA, 0.357 ± 0.00753 E-score; as for AGATAGGG, 0.263 ± 0.0607 E-score.
